Reference: PubChem BioAssay (Tox21)
Results filed as inconclusive are left out. Activity calls are given as the source filed them. Unless noted, calls come from the whole dose curve; as a rule, active = well fitted curve in the direction sought with a large enough effect in the repeat runs; inconclusive = weak or mixed curves; inactive = no such curve, though single readings can be large; an effect the other way counts as inactive or inconclusive.

Columns and labels:
[1] = qHTS assay to identify small molecule antagonists of the thyroid receptor (TR) signaling pathway - cell viability counter screen (AID 743064); note: nearly all actives have a fitted effect of over 50% in size
Summary of the method: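 GH3.TRE-Luc rat pituitary cells dosed after 4 hr plating, co-stimulated with T3 at 1 nM final, incubated 23.5 h at 37 C. Viability measured in the same wells by CellTiter-Fluor fluorescence after 30 min further at 37 C.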

[2] = qHTS assay to identify small molecule antagonists of the thyroid receptor (TR) signaling pathway (AID 743065); note: series mostly up to about 70 µM; nearly all actives have a fitted effect of over 55% in size
Summary of the method: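 GH3.TRE-Luc rat pituitary cells (two TREs driving luciferase) were dosed with compound, then stimulated with 1 nM T3 (final) for 23.5 h at 37 C. ONE-Glo luminescence was the read-out, with CellTiter-Fluor fluorescence as the cytotoxicity counter-screen.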

[3] = tested on: thyroid hormone receptor (rat, GH3 cells); assay: qHTS assay to identify small molecule agonists of the thyroid receptor (TR) signaling pathway (AID 743066; calls by dose curve)
[4] = molecular target: Estrogen receptor (Homo sapiens) (UniProt P03372); assay: qHTS assay to identify small molecule antagonists of the estrogen receptor alpha (ER-alpha) signaling pathway (AID 743069; active = well fitted curve in the direction sought with a large enough effect in the signal ratio in the repeat runs, not every such curve was filed as active; the % refers to the signal ratio)
Summary of the method: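 HEK293 ER-alpha-UAS-bla GripTite cells, held overnight in 2% charcoal-stripped FBS, 5,000 cells/well, preincubated 4 h, then compound plus 17beta-estradiol for 18 h at 37C. Beta-lactamase read by LiveBLAzer B/G FRET substrate, 2 h at room temperature.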

[5] = qHTS assay to identify small molecule antagonists of the estrogen receptor alpha (ER-alpha) signaling pathway - cell viability counter screen (AID 743074; calls by dose curve;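 note: HEK293 cells carrying ER-alpha-UAS-bla reporter stimulated with 17beta-estradiol; nearly all actives have a fitted effect of over 45% in size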)
[6] = molecular target: Estrogen receptor (Homo sapiens) (UniProt P03372); assay: qHTS assay to identify small molecule agonists of the estrogen receptor alpha (ER-alpha) signaling pathway (AID 743075; calls by dose curve)
[7] = molecular target: Estrogen receptor (Homo sapiens) (UniProt P03372); assay: qHTS assay to identify small molecule agonists of the estrogen receptor alpha (ER-alpha) signaling pathway using the BG1 cell line (AID 743079); note: nearly all actives have a fitted effect of over 20% in size
[8] = qHTS assay to identify small molecule antagonists of the estrogen receptor alpha (ER-alpha) signaling pathway using the BG1 cell line (AID 743080; calls by dose curve;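 note: BG1 cells stimulated with 17beta-estradiol alongside compound; series mostly up to about 70 µM; nearly all actives have a fitted effect of over 25% in size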)
Summary of the method: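 BG1Luc4E2, endogenous ER-alpha, 4xERE-luc; 5 d charcoal-stripped FBS, phenol red free; 24 h plating; cpd + 17beta-estradiol 21.5 h, 37 C/5% CO2; CellTiter-Fluor viability 30 min, then ONE-Glo luciferase 30 min RT.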

[9] = qHTS assay to identify small molecule antagonists of the estrogen receptor alpha (ER-alpha) signaling pathway using the BG1 cell line - cell viability counter screen (AID 743081);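 note: compound given together with 17beta-estradiol as the ER stimulus; series mostly up to about 70 µM; nearly all actives have a fitted effect of over 45% in size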
Aromatase (Homo sapiens) = Aromatase (Homo sapiens) (UniProt P11511); assay: qHTS assay to identify aromatase inhibitors (AID 743083); note: series mostly up to about 70 µM; nearly all actives have a fitted effect of over 55% in size
[10] = qHTS assay to identify aromatase inhibitors - cell viability counter screen (AID 743084);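 note: cells stimulated with testosterone during compound exposure; nearly all actives have a fitted effect of over 55% in size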
[11] = molecular target: Aryl hydrocarbon receptor (Homo sapiens) (UniProt P35869); assay: qHTS assay to identify small molecule that activate the aryl hydrocarbon receptor (AhR) signaling pathway (AID 743085);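 note: HG2L7.5c1 human HepG2 liver cells with stably integrated DRE-driven firefly reporter; series mostly up to about 70 µM; nearly all actives have a fitted effect of over 15% in size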
Summary of the method: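 HepG2 cells stably carrying a 20-DRE firefly luciferase reporter (HG2L7.5c1) treated with compound for 24 hr at 37C. Luciferase read by ONE-Glo luminescence, with CellTiter-Fluor viability read first.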

[12] = qHTS assay to identify small molecule that activate the aryl hydrocarbon receptor (AhR) signaling pathway - cell viability counter screen (AID 743086);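 note: HepG2 liver cells carrying the AhR DRE luciferase reporter; series mostly up to about 70 µM; nearly all actives have a fitted effect of over 45% in size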
Summary of the method: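 HepG2-AhR-luc (HG2L7.5c1) cells, 4000/well, treated 24 h at 37 C with compound; viability measured as CellTiter-Fluor fluorescence after 30 min in the same wells as the luciferase read.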

[13] = molecular target: Peroxisome proliferator-activated receptor gamma (Homo sapiens) (UniProt P37231); assay: qHTS assay to identify small molecule agonists of the peroxisome proliferator-activated receptor gamma (PPARg) signaling pathway (AID 743094; active = well fitted activation curve with a large enough effect in the signal ratio in the repeat runs, not every such curve was filed as active; the % refers to the signal ratio)
Summary of the method: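 GeneBLAzer PPARg UAS-bla HEK293H cells were plated, rested 5 h, then exposed to compounds for 17 h at 37C. Beta-lactamase activity was read by LiveBLAzer B/G FRET substrate fluorescence after 1 h at room temperature.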

[14] = molecular target: Peroxisome proliferator-activated receptor gamma (Homo sapiens) (UniProt P37231); assay: qHTS assay to identify small molecule antagonists of the peroxisome proliferator-activated receptor gamma (PPARg) signaling pathway (AID 743191; calls by dose curve; note: series mostly up to about 63 µM; nearly all actives have a fitted effect of over 30% in size)
Summary of the method: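 GeneBLAzer PPARg UAS-bla HEK293H cells, 5 h post-plating, exposed to compounds 17 h at 37C. LiveBLAzer B/G FRET substrate added for 1 h at room temperature; beta-lactamase reporter read by fluorescence intensity.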

[15] = qHTS assay to identify small molecule antagonists of the peroxisome proliferator-activated receptor gamma (PPARg) signaling pathway - cell viability counter screen (AID 743194); note: nearly all actives have a fitted effect of over 55% in size
Summary of the method: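 Cytotoxicity counter screen in PPARg-bla HEK293H cells, same wells as reporter assay. Compounds plus 50 nM rosiglitazone (final) for 17 h at 37 C, then viability read by CellTiter-Glo luminescence.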

[16] = qHTS assay for small molecule agonists of the antioxidant response element (ARE) signaling pathway (AID 743202; active = well fitted activation curve with a large enough effect in the signal ratio in the repeat runs, not every such curve was filed as active; the % refers to the signal ratio)
Summary of the method: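 ARE-bla HepG2 cells (beta-lactamase reporter under the antioxidant response element), plated 5 hours, then exposed to compounds 16 hours at 37 C. LiveBLAzer B/G FRET substrate added for 2 hours at room temperature; fluorescence intensity read.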

[17] = qHTS assay for small molecule agonists of the antioxidant response element (ARE) signaling pathway - cell viability counter screen (AID 743203; calls by dose curve; note: nearly all actives have a fitted effect of over 55% in size)
Summary of the method: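 ARE-bla HepG2 cells were plated, rested 5 h at 37C/5% CO2, then exposed to compounds in DMSO for 16 h. Viability was read as CellTiter-Glo luminescence after 30 min at room temperature, in the same wells as the ARE screen.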

[18] = qHTS assay for small molecule activators of the heat shock response signaling pathway - cell viability counter screen (AID 743209); note: nearly all actives have a fitted effect of over 50% in size
Summary of the method: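 HSE-bla HeLa cells plated overnight, then exposed to Tox21 compounds (23 nL in DMSO) for 5 h at 37 C. After the bla reporter read, CellTiter-Glo was added in the same wells and luminescence read after 30 min at room temperature.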

[19] = qHTS assay for small molecule activators of the heat shock response signaling pathway (AID 743210; active = well fitted activation curve with a large enough effect in the signal ratio in the repeat runs, with a control signal flat, not every such curve was filed as active; the % refers to the signal ratio; note: series mostly up to about 63 µM)
Summary of the method: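 HSE-bla HeLa cells (beta-lactamase reporter under heat shock response elements), plated overnight, then exposed to compounds 5 h at 37 C; LiveBLAzer B/G FRET substrate added, 2.5 h at room temperature, fluorescence intensity read.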

Measured: Potency

Sequence of Estrogen receptor (Homo sapiens) (P03372 whole entry, looked up): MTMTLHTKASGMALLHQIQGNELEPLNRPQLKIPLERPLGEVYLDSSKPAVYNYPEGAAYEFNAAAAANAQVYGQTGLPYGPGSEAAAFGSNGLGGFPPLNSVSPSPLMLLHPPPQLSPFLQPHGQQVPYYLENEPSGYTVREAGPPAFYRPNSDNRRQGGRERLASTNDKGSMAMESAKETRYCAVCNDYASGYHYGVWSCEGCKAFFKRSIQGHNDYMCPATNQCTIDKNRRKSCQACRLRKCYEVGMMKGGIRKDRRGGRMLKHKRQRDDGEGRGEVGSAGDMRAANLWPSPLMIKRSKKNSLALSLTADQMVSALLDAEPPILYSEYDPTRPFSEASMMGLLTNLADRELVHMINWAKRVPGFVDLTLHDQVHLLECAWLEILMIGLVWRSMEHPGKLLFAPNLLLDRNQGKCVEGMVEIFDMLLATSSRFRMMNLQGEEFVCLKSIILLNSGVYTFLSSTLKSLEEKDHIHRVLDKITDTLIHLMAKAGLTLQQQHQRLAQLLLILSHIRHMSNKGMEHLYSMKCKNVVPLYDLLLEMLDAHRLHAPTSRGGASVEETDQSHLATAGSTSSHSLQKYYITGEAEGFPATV
Sequence of Aryl hydrocarbon receptor (Homo sapiens) (P35869 whole entry, looked up): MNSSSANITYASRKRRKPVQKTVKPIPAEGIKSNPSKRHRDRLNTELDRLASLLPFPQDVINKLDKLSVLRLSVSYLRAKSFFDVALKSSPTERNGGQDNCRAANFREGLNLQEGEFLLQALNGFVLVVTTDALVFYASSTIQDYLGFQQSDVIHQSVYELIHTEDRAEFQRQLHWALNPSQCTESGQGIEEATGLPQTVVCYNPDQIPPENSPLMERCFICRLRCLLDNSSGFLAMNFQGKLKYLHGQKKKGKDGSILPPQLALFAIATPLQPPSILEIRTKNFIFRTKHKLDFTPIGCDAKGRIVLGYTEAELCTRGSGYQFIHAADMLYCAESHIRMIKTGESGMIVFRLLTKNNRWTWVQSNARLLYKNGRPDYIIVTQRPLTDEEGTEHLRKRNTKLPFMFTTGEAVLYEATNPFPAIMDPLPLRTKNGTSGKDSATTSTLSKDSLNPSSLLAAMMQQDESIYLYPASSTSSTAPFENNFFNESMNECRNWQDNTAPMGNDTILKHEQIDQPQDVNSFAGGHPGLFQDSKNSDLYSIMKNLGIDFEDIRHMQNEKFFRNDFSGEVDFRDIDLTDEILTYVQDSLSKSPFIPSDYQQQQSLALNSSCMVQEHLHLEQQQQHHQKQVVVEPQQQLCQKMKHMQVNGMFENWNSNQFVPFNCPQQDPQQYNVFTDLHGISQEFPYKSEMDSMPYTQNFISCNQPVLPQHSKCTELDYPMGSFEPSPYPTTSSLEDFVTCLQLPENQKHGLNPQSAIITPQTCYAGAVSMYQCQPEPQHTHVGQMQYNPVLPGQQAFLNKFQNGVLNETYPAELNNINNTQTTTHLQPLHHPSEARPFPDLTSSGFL
Sequence of Peroxisome proliferator-activated receptor gamma (Homo sapiens) (P37231 whole entry, looked up): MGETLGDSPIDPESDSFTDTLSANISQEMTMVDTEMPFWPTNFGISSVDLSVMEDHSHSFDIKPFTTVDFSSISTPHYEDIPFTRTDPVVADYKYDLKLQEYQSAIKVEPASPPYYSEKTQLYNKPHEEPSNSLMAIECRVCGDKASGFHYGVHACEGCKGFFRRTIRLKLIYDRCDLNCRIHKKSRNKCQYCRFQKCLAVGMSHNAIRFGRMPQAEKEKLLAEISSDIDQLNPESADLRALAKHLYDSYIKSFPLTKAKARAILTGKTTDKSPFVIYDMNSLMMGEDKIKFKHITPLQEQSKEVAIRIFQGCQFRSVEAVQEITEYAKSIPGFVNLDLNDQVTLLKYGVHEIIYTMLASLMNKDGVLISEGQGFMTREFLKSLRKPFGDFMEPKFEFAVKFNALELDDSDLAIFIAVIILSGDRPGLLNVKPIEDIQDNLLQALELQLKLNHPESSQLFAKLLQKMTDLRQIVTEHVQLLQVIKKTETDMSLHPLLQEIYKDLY
Sequence of Aromatase (Homo sapiens) (P11511 whole entry, looked up): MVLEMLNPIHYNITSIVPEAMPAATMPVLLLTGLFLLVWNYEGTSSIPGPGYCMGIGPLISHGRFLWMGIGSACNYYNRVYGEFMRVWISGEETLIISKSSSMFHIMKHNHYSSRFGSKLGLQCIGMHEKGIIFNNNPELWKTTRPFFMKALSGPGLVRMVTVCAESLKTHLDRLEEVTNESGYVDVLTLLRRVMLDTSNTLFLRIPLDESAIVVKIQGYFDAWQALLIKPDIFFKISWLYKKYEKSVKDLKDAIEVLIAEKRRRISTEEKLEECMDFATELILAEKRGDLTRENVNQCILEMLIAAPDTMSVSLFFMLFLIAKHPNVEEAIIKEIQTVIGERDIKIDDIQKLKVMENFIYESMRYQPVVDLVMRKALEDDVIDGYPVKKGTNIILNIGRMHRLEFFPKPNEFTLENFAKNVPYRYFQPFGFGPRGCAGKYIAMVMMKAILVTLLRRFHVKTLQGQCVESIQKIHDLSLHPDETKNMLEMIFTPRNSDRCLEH

CN1C(C)(C)CCCC1(C)C
inactive: [1] | [2] | [3] | [4] | [5] | [6] | [7] | [8] | [9] | Aromatase (Homo sapiens) | [10] | [11] | [12] | [13] | [14] | [15] | [16] | [17] | [18]

Cc1ccsc1/C=C/C1=NCCCN1C
inactive: [1] | [2] | [3] | [4] | [5] | [6] | [7] | [8] | [9] | Aromatase (Homo sapiens) | [10] | [11] | [12] | [13] | [15] | [16] | [17] | [18]

CC(C)CCCC(C)(C)O
inactive: [1] | [2] | [3] | [4] | [5] | [6] | [7] | [8] | [9] | Aromatase (Homo sapiens) | [10] | [11] | [12] | [13] | [14] | [15] | [16] | [17] | [18]

CCCCC(CC)COCCO (stereo unspecified)
inactive: [1] | [2] | [3] | [4] | [5] | [6] | [7] | [8] | [9] | Aromatase (Homo sapiens) | [10] | [11] | [12] | [13] | [14] | [15] | [17]

CC1(C)S[C@@H]2[C@H](N=CN3CCCCCC3)C(=O)N2[C@H]1C(=O)O
inactive: [1] | [2] | [3] | [4] | [5] | [6] | [7] | [8] | [9] | Aromatase (Homo sapiens) | [10] | [11] | [12] | [13] | [14] | [15] | [17] | [18]

COc1cc(C(=S)N2CCOCC2)cc(OC)c1OC
inactive: [1] | [2] | [3] | [4] | [5] | [6] | [7] | [8] | [9] | Aromatase (Homo sapiens) | [10] | [11] | [12] | [13] | [14] | [15] | [16] | [17] | [19]

C=C(C)C(=O)OCC(C)(C)COC(=O)C(=C)C
inactive: [1] | [2] | [3] | [4] | [5] | [6] | [7] | [8] | [9] | Aromatase (Homo sapiens) | [10] | [11] | [12] | [13] | [14] | [15] | [16] | [17] | [18]

CC(C)(C)NC(N)=O
inactive: [1] | [2] | [3] | [4] | [5] | [6] | [7] | [8] | [9] | Aromatase (Homo sapiens) | [10] | [11] | [12] | [13] | [14] | [15] | [17] | [18] | [19]

CC(=O)NCCCCCC(=O)O
inactive: [1] | [2] | [3] | [4] | [5] | [6] | [7] | [8] | [9] | Aromatase (Homo sapiens) | [10] | [11] | [12] | [13] | [14] | [15] | [17] | [18] | [19]

Cc1cc(C(C)(C)C)c(O)c(C)c1CC1=NCCN1
inactive: [1] | [2] | [3] | [4] | [5] | [6] | [7] | [8] | [9] | Aromatase (Homo sapiens) | [10] | [11] | [12] | [13] | [14] | [15] | [17] | [18] | [19]

CC(=O)/C=C/C1C(C)=CCC(C)C1(C)C (stereo unspecified)
inactive: [1] | [2] | [3] | [4] | [5] | [6] | [7] | [8] | [9] | Aromatase (Homo sapiens) | [10] | [11] | [12] | [13] | [14] | [15] | [17]

CCN(C)C(=O)Oc1cccc([C@H](C)N(C)C)c1
inactive: [1] | [2] | [3] | [4] | [5] | [6] | [7] | [8] | [9] | Aromatase (Homo sapiens) | [10] | [11] | [12] | [13] | [14] | [15] | [16] | [18] | [19]

CCOc1cc(NC(C)=O)ccc1C(=O)OC
inactive: [1] | [2] | [3] | [4] | [5] | [6] | [7] | [8] | [9] | Aromatase (Homo sapiens) | [10] | [11] | [12] | [13] | [14] | [17] | [18]

CCC(CC)CO
inactive: [1] | [2] | [3] | [4] | [5] | [6] | [7] | [8] | [9] | Aromatase (Homo sapiens) | [10] | [11] | [12] | [13] | [14] | [16] | [17] | [18] | [19]

CCCC(=O)C(C)=O
inactive: [1] | [2] | [3] | [4] | [5] | [6] | [7] | [8] | [9] | Aromatase (Homo sapiens) | [10] | [11] | [12] | [13] | [14] | [15] | [17] | [19]
